Test results from PubChem BioAssay AID1159580 (chemical genetic matrix, 2015).
Hit rate of the full screen: of about 5,500 compounds, about 2,000 (36%) were called active. Not shown: some 18% with an inconclusive outcome. Cut-off read from the data, not from the text of the source: active = normalized growth mostly below about 0.91 (no sharp cut-off); inconclusive = no clear call, values can overlap the other calls; inactive = mostly above about 0.92. Some of the results follow.

Experiment: chemical genetic growth profiling, strain panel (AID 1159580);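 note: tested at 20 µM; growth read once vehicle control cultures reached saturation at 30 °C; 1 = growth at the plate median or of vehicle wells; lower values mean less growth of the strain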
Conditions: S. cerevisiae deletion strains, growth OD

Measured: normalized growth

CC(C)(Oc1ccc(C2CC2(Cl)Cl)cc1)C(=O)O (configuration not stated)
inactive: locus YAL021C, strain ccr4, active compounds read low 1 | locus YAL026C, strain drs2, active compounds read low 1 | locus YAL030W, strain snc1, active compounds read low 1 | locus YAL040C, strain CLN3, active compounds read low 0.988 | locus YBL061C, strain skt5, active compounds read low 0.997 | locus YBR009C, strain hhf1, active compounds read low 0.995 | locus YBR023C, strain chs3, active compounds read low 0.992 | locus YBR171W, strain sec66, active compounds read low 0.996 | locus YBR231C, strain swc5, active compounds read low 0.997 | locus YBR279W, strain paf1, active compounds read low 1.02 | locus YCL011C, strain gbp2, active compounds read low 1.01 | locus YCL016C, strain dcc1, active compounds read low 0.992 | locus YCL061C, strain MRC1 (second series), active compounds read low 0.988 | locus YCL061C, strain MRC1, active compounds read low 0.99 | locus YCL069W, strain vba3, active compounds read low 1.01 | locus YCR088W, strain abp1, active compounds read low 0.997 | locus YDL005C, strain med2, active compounds read low 0.998 | locus YDL040C, strain nat1, active compounds read low 1 | locus YDR001C, strain nth1, active compounds read low 1.01 | locus YDR069C, strain doa4, active compounds read low 1 | locus YDR137W, strain rgp1, active compounds read low 0.964 | locus YDR159W, strain sac3, active compounds read low 0.997 | locus YDR195W, strain ref2 0.989 | locus YDR297W, strain sur2, active compounds read low 0.998 | locus YDR334W, strain swr1, active compounds read low 1 | locus YDR335W, strain msn5, active compounds read low 1 | locus YDR392W, strain spt3, active compounds read low 0.944 | locus YEL003W, strain gim4, active compounds read low 1.02 | locus YEL037C, strain rad23, active compounds read low 1.01 | locus YEL061C, strain CIN8 (second series), active compounds read low 1.01 | locus YER002W, strain NOP16, active compounds read low 0.962 | locus YER015W, strain faa2, active compounds read low 0.994 | locus YER016W, strain bim1, active compounds read low 1 | locus YER111C, strain swi4, active compounds read low 0.998 | locus YER155C, strain BEM2 (second series), active compounds read low 1 | locus YFR010W, strain ubp6, active compounds read low 0.99 | locus YGL167C, strain pmr1, active compounds read low 0.998 | locus YGL173C, strain kem1, active compounds read low 1 | locus YGL227W, strain vid30, active compounds read low 1 | locus YGL240W, strain doc1, active compounds read low 1 | locus YGL253W, strain hxk2, active compounds read low 1.01 | locus YHR013C, strain ard1, active compounds read low 0.973 | locus YHR027C, strain rpn1, active compounds read low 0.995 | locus YHR142W, strain chs7, active compounds read low 1 | locus YJL092W, strain hpr5, active compounds read low 1.01 | locus YJL095W, strain BCK1 (second series), active compounds read low 0.997 | locus YJL115W, strain asf1, active compounds read low 0.999 | locus YJL129C, strain trk1, active compounds read low 0.987 | locus YJL154C, strain vps35, active compounds read low 1.01 | locus YJL164C, strain tpk1, active compounds read low 1 | locus YJL166W, strain qcr8, active compounds read low 0.985 | locus YJL187C, strain SWE1, active compounds read low 0.992 | locus YKL160W, strain elf1, active compounds read low 0.978 | locus YKR026C, strain gcn3, active compounds read low 0.997 | locus YKR091W, strain srl3, active compounds read low 1 | locus YLL001W, strain dnm1, active compounds read low 0.968 | locus YLL026W, active compounds read low 1 | locus YLL041C, strain sdh2, active compounds read low 1.01 | locus YLR027C, strain aat2, active compounds read low 0.998 | locus YLR221C, strain rsa3, active compounds read low 0.994 | locus YLR258W, strain gsy2, active compounds read low 1 | locus YLR262C, strain YPT6 (second series), active compounds read low 0.981 | locus YLR320W, strain mms22, active compounds read low 0.976 | locus YLR342W, strain FKS1, active compounds read low 1 | locus YLR357W, strain rsc2, active compounds read low 1.01 | locus YLR370C, strain arc18, active compounds read low 1 | locus YLR384C, strain iki3, active compounds read low 1 | locus YML120C, strain ndi1, active compounds read low 0.985 | locus YMR058W, strain fet3, active compounds read low 1 | locus YMR125W, strain sto1, active compounds read low 0.996 | locus YMR129W, active compounds read low 0.996 | locus YMR205C, strain PFK2, active compounds read low 0.973 | locus YMR231W, strain pep5, active compounds read low 1 | locus YNL071W, strain lat1, active compounds read low 0.998 | locus YNL153C, strain GIM3, active compounds read low 1.01 | locus YNL175C, strain NOP13, active compounds read low 0.98 | locus YNL197C, strain WHI3, active compounds read low 1.08 | locus YNL209W, strain ssb2, active compounds read low 1 | locus YNL224C, strain SQS1, active compounds read low 0.99 | locus YNL248C, strain rpa49, active compounds read low 1 | locus YNL322C, strain KRE1 (second series), active compounds read low 0.984 | locus YNR049C, strain mso1, active compounds read low 1 | locus YOR001W, strain rrp6, active compounds read low 1.02 | locus YOR070C, strain gyp1, active compounds read low 0.998 | locus YOR080W, strain dia2, active compounds read low 0.988 | locus YOR083W, strain WHI5 (second series), active compounds read low 1.01 | locus YOR083W, strain WHI5, active compounds read low 0.977 | locus YOR106W, strain vam3, active compounds read low 0.972 | locus YOR265W, strain rbl2, active compounds read low 1 | locus YOR270C, strain vph1, active compounds read low 0.99 | locus YOR290C, strain snf2, active compounds read low 1.01 | locus YPL051W, strain arl3, active compounds read low 0.994 | locus YPL078C, strain atp4, active compounds read low 0.993 | locus YPL106C, strain sse1, active compounds read low 0.951 | locus YPL240C, strain hsp82, active compounds read low 1.01 | locus YPL241C, strain CIN2, active compounds read low 0.984

O=[N+]([O-])c1ccc(Sc2ssc(=S)c2-c2ccccc2)nc1
active: locus YDL214C, strain PRR2, active compounds read low 0.521 | locus YDR477W, strain SNF1, active compounds read low 0.651 | locus YER123W, strain YCK3, active compounds read low 0.338 | locus YER133W, strain GLC7, active compounds read low 0.512 | locus YFR019W, strain FAB1, active compounds read low 0.546 | locus YGR040W, strain KSS1, active compounds read low 0.673 | locus YGR052W, strain FMP48, active compounds read low 0.449 | locus YHR030C, strain SLT2, active compounds read low 0.159 | locus YHR079C, strain IRE1, active compounds read low 0.247 | locus YHR082C, strain KSP1, active compounds read low 0.471 | locus YJL095W, strain BCK1, active compounds read low 0.175 | locus YJL157C, strain FAR1, active compounds read low 0.485 | locus YJR066W, strain TOR1 (second series), active compounds read low 0.312 | locus YJR066W, strain TOR1, active compounds read low 0.327 | locus YKL067W, strain YNK1, active compounds read low 0.61 | locus YKL203C, strain TOR2, active compounds read low 0.674 | locus YLR113W, strain HOG1, active compounds read low 0.362 | locus YLR133W, strain CKI1, active compounds read low 0.626 | locus YML070W, strain DAK1, active compounds read low 0.371 | locus YMR205C, strain PFK2 (second series), active compounds read low 0.722 | locus YNL020C, strain ARK1, active compounds read low 0.624 | locus YNL183C, strain NPR1, active compounds read low 0.256 | locus YNL307C, strain MCK1 (second series), active compounds read low 0.633 | locus YOL136C, strain PFK27, active compounds read low 0.376 | locus YOR061W, strain CKA2, active compounds read low 0.664 | locus YOR231W, strain MKK1, active compounds read low 0.229 | locus YPL031C, strain PHO85, active compounds read low 0.57 | locus YPL153C, strain RAD53, active compounds read low 0.537 | locus YPL204W, strain HRR25, active compounds read low 0.422 | locus YPL256C, strain CLN2, active compounds read low 0.3
inactive: locus YAR019C, strain CDC15, active compounds read low 0.922 | locus YBL105C, strain PKC1, active compounds read low 0.946 | locus YBR135W, strain CKS1, active compounds read low 0.943 | locus YBR136W, strain MEC1, active compounds read low 0.952 | locus YBR160W, strain CDC28, active compounds read low 0.947 | locus YDL017W, strain CDC7, active compounds read low 0.954 | locus YDL028C, strain MPS1, active compounds read low 0.953 | locus YDL101C, strain DUN1, active compounds read low 0.961 | locus YDL108W, strain KIN28, active compounds read low 0.953 | locus YDL132W, strain cdc53, active compounds read low 0.956 | locus YDR052C, strain DBF4, active compounds read low 0.968 | locus YDR054C, strain cdc34, active compounds read low 0.918 | locus YDR226W, strain ADK1, active compounds read low 1.01 | locus YFL009W, strain cdc4, active compounds read low 0.948 | locus YFL029C, strain CAK1, active compounds read low 0.922 | locus YFR003C, strain YPI1, active compounds read low 0.958 | locus YFR028C, strain CDC14, active compounds read low 0.97 | locus YGR092W, strain DBF2, active compounds read low 0.617 | locus YHR205W, strain SCH9, active compounds read low 0.782 | locus YIL147C, strain SLN1, active compounds read low 0.956 | locus YJL128C, strain PBS2, active compounds read low 1.05 | locus YJR016C, strain ILV3, active compounds read low 0.951 | locus YKL048C, strain ELM1, active compounds read low 0.843 | locus YKL101W, strain HSL1, active compounds read low 0.791 | locus YKL193C, strain SDS22, active compounds read low 0.933 | locus YLR403W, strain SFP1, active compounds read low 0.703 | locus YMR001C, strain CDC5, active compounds read low 0.932 | locus YMR277W, strain FCP1, active compounds read low 0.961 | locus YNL006W, strain LST8, active compounds read low 0.942 | locus YNL161W, strain CBK1, active compounds read low 0.929 | locus YNL207W, strain RIO2, active compounds read low 0.944 | locus YNL222W, strain SSU72, active compounds read low 0.934 | locus YOL078W, strain AVO1, active compounds read low 0.928 | locus YOR119C, strain RIO1, active compounds read low 0.728 | locus YOR329C, strain SCD5, active compounds read low 0.945 | locus YPL209C, strain IPL1, active compounds read low 0.945 | locus YPR025C, strain CCL1, active compounds read low 0.944 | locus YPR106W, strain ISR1, active compounds read low 0.999 | locus YPR111W, strain DBF20, active compounds read low 0.994 | strain NNK1, active compounds read low 0.956 | strain TSCII, active compounds read low 0.917
